Bioassay records from PubChem BioAssay.
Most compounds without a hit are left out; they make up all but 2.8% or so of the library.
WRN inhibitor: inhibitors of human WRN helicase | Q14191 | 360,000 tested, 0.46% active | Potency, µM (highest dose often 114 µM), without a hit: at the top dose activity change, negative = inhibition, actives largely listed as inhibitors | WRN helicase unwinding, fluorescent forked duplex, kinetic; note: potency is the fitted concentration of half-maximal effect; % is set by controls: 0 for no effect and ±100 for the full control effect; nearly all actives have a fitted effect of over 55% in size
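Enzyme (20 nM final) and test compound sit together 15 min at room temperature before substrate addition. Substrate is a single-forked duplex oligonucleotide (100 nM) labelled with fluorophore and quencher, with 2 mM ATP; helicase unwinding raises red fluorescence, read kinetically.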
POLK inh: DNA polymerase kappa (human) inhibition. Potency, µM (highest dose often 107 µM), inactives show top-dose activity, negative = inhibition, hits mostly inhibitors. purified Pol kappa, fluorescent DNA synthesis assay, 10 min. Q9UBT6. 400,000 tested, 0.53% active; note: potency is the fitted concentration of half-maximal effect; % is set by controls: 0 for no effect and ±100 for the full control effect
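Here, compound and 10 nM enzyme are combined for 15 min at room temperature; adding 50 nM substrate (final) starts DNA synthesis, tracked by fluorescence at 0 and 10 min against buffer-only wells.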
PI5P4Ka inh: inhibitors of human PI5P4K alpha; P48426; PI5P4Kalpha enzyme, ADP-Glo luminescence, 60 min; active compounds read low; max response, %; 330,000 tested, 1.2% active; AID 652105; active = max response of -50% or lower; inconclusive = between -30% and -50%; inactive = -30% or higher; note: value at the top dose of about 77 µM; % is set by controls: 0 for no effect and ±100 for the full control effect
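Single end-point luminescence (ADP-Glo) quantified ADP from PI5P4Kalpha turnover; ATP 5 microM final, 1 h at RT, 0.1% CHAPS and 0.28 mM EGTA in HEPES pH 7.4.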
Pol iota inh: DNA polymerase iota (human) inhibition | Pol iota fluorescent replication assay, 10 min | Potency, µM (titrated, usually from 115 µM), inactives show at the top dose activity, negative = inhibition, actives largely listed as inhibitors | AID 588590 | 390,000 tested, 1% active; note: potency is the fitted concentration of half-maximal effect
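Fluorescent replication assay read twice, at 0 min and 10 min after adding 50 nM (final) substrate. Enzyme (10 nM) and compounds were first incubated 15 min at room temperature; enzyme-free buffer wells were negative controls.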
POLB inh: blocks human DNA polymerase beta activity | P06746 | Pol beta primer extension/strand displacement, fluorescence kinetic | Potency, µM (doses to about 114 µM), inactives show at the top dose activity change, negative = inhibition, hits mostly inhibitors | 340,000 tested, 1.3% active; note: potency is the fitted concentration of half-maximal effect; % is set by controls: 0 for no effect and ±100 for the full control effect
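Pol beta (10 nM) and compounds were preincubated 15 min at room temperature, then 50 nM substrate (final) started primer extension/strand displacement. Reads were taken at 0 and 10 min; concentration-response data were fitted to a four-parameter Hill equation.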
Pol eta inh: DNA polymerase eta (human) inhibition; Q9Y253; recombinant Pol eta, fluorescent DNA replication assay; Potency, µM (titrated, usually from 114 µM), for the others: top-dose activity change, negative = inhibition, usual class: inhibitors; 390,000 tested, 1.2% active; note: potency is the fitted concentration of half-maximal effect; % is set by controls: 0 for no effect and ±100 for the full control effect
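Pol eta (10 nM) was preincubated with compounds for 15 min at room temperature, after which fluorescent replication substrate (50 nM final) was added to start the reaction. Fluorescence was read kinetically at 0 and 10 min.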
An asterisk follows results filed as active; [ ] = remark or other dose. Unless noted, calls come from the whole dose curve; as a rule, active = well fitted curve in the direction sought with a large enough effect; inconclusive = small, poorly fitted or top-dose-only effect, or another doubt; inactive = no such curve, though single readings can be large; an effect the other way counts as inactive or inconclusive.

CCOc1ccc(S(=O)(=O)N(CC(=O)Nc2ccc(OC)c(Cl)c2)c2ccccc2)cc1 was read as POLK inh 0%, Pol iota inh 25%, POLB inh -18% and Pol eta inh -14%.
Screening O=C1S/C(=C\C=C\c2ccco2)C(=O)N1c1ccc(O)cc1 returned WRN inhibitor inconclusive, POLK inh inconclusive, PI5P4Ka inh -87*, Pol iota inh 32µM*, POLB inh 7.9µM* and Pol eta inh inconclusive.
Screening COCCN(CCOC)C(=O)c1cc2c(=O)n3ccccc3nc2n1C returned POLK inh -22%, Pol iota inh inconclusive, POLB inh 10µM* and Pol eta inh -14%.
For Cc1cc(-c2csc(NCc3ccccc3)n2)c(C)n1C the results were WRN inhibitor -8%, POLK inh -11%, PI5P4Ka inh -55*, Pol iota inh 48%, POLB inh 28% and Pol eta inh -16%.
CCOC(=O)c1ccccc1NS(=O)(=O)c1ccccc1 was read as WRN inhibitor 5%, POLK inh -17%, Pol iota inh -23%[58.9 µM], POLB inh 20% and Pol eta inh -9%.
`Cc1ccc(NC(=O)CN2C(=O)S/C(=C\c3cc(C)n(-c4cccc(C(=O)O)c4)c3C)C2=O)cc1` gave WRN inhibitor inconclusive, POLK inh -7%, PI5P4Ka inh -24, Pol iota inh inconclusive, POLB inh 45µM* and Pol eta inh 56µM*.
CN(C)c1ccc(C(=C2C=CC(=[N+](C)C)C=C2)c2c(O)c(S(=O)(=O)[O-])cc3cc(S(=O)(=O)O)ccc23)cc1 was read as POLK inh 8.9µM* and Pol iota inh inconclusive.
O=S(=O)(c1cccc(Br)c1)N1CCN(c2nc(-c3cccs3)nc3ccccc23)CC1 was read as POLK inh -22% and Pol iota inh -4%.
`COCCCN(CC(=O)Nc1ccc(F)cc1)S(=O)(=O)c1cccs1` gave WRN inhibitor 5%, POLK inh -15%, PI5P4Ka inh 1, Pol iota inh -9% and Pol eta inh 2%.
For O=C(/C=C/[C@H]1O[C@@H](n2ccc(=O)[nH]c2=O)[C@H](O)[C@@H]1O)NCC1CCCO1 (stereo partly specified) the results were WRN inhibitor -2% and PI5P4Ka inh 1.
For Nc1ccc2cccc(O)c2c1 the results were WRN inhibitor -27%, POLK inh 79µM*, PI5P4Ka inh -80*, Pol iota inh 13µM* and Pol eta inh 22µM*.
COCCNC(=S)Nc1ccc2nsnc2c1 was read as WRN inhibitor -21%, POLK inh -13%, PI5P4Ka inh -8, Pol iota inh 20µM*, POLB inh 43% and Pol eta inh -6%.
COc1ccc(CN2C(=O)CCC2(C)c2nnnn2Cc2ccccc2)cc1 (stereo unspecified) was read as WRN inhibitor -6% and PI5P4Ka inh 0.
O=C(c1cccs1)N1CCN(Cc2cccnc2)CC1 was read as WRN inhibitor 4%, POLK inh -12%, PI5P4Ka inh 2, Pol iota inh 0%, POLB inh 26% and Pol eta inh 22µM*.
N#CC(C#N)=C(N)/C(C#N)=C/c1ccc(O)cc1 was read as POLK inh -15%[60.1 µM], Pol iota inh -10%[58.9 µM], POLB inh 20%[57.1 µM] and Pol eta inh -11%[57.1 µM].
For C[C@H]1c2cccc(O)c2C(O)=C2C(=O)[C@]3(O)C(O)=C(C(N)=O)C(=O)C(N(C)C)[C@@H]3[C@@H](O)C21 (stereo partly specified) the results were Pol iota inh 8%[58.9 µM], POLB inh 18%[57.1 µM] and Pol eta inh -1%[57.1 µM].
`O=C1C=CC(=O)c2c1ccc1c2ccc2ccccc21` gave POLK inh -19%[12 µM].
